The text below walks through data of the supplement of paper PMC6555819.

Holding throughout (assay): PBM binding z-score (relative to random genomic background probes); higher = stronger binding; sequences stand for … in GC…GCGATTGACAGCGTAGAATGAAGG
Assay [1] relates to FXR:RXRa (NR concentration 270 nM, RXRa partner concentration 90 nM). In a few lines:
(§1)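 Antibodies against each partner of ligand-free nuclear receptor dimers (one per run) detected binding on custom Agilent 4×180K protein-binding microarrays after 1 h incubation. The double-stranded probes had 34-nt variable regions carrying direct-repeat seeds, single-nucleotide variants, half-site ablations and random human genomic background sequences. Binding z-scores, from regression-normalized fluorescence, use the random background probes as reference.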

Assay [2] deals with LXRa:RXRa (NR concentration 270 nM, RXRa partner concentration 90 nM). In a few lines: as §1
In assay [3] the test system is LXRa homodimer (NR concentration 270 nM). In short, it runs like this:
as §1

The test system of assay [4] is LXRb:RXRa (NR concentration 270 nM, RXRa partner concentration 90 nM). In short, it runs like this: as §1
Assay [5] concerns LXRb homodimer (NR concentration 270 nM). In short, it runs like this:
as §1

In assay [6] the test system is PPARa:RXRa (NR concentration 270 nM, RXRa partner concentration 90 nM). In a few lines:
as §1

Assay [7] has as its system PPARg:RXRa (NR concentration 180 nM, RXRa partner concentration 90 nM). In a few lines:
as §1

Assay [8] relates to PPARg:RXRa 270nM:90nM, anti-RXR (NR concentration 270 nM, RXRa partner concentration 90 nM). In a few lines: as §1
In assay [9] the test system is PPARg:RXRa 30nM:10nM, anti-RXR (NR concentration 30 nM, RXRa partner concentration 10 nM). In a few lines: as §1
Assay [10] relates to PPARg:RXRa 90nM:30nM, anti-RXR (NR concentration 90 nM, RXRa partner concentration 30 nM). In a few lines: as §1
For assay [11], the system named is PPARg:RXRa DBDmut IVT, anti-RXR (DBD mutation: RXRa K156A/R161A, NR concentration 270 nM, RXRa partner concentration 90 nM). In a few lines:
as §1

Assay [12] concerns PPARg:RXRa IVT, anti-PPARg (NR concentration 270 nM, RXRa partner concentration 90 nM). In short, it runs like this:
as §1

Assay [13] has as its system PPARg DBDmut:RXRa IVT, anti-PPARg (DBD mutation: PPARg1 K132A/R137A, NR concentration 270 nM, RXRa partner concentration 90 nM). In a few lines: as §1
Assay [14] relates to PPARg DBDmut IVT, anti-PPARg (DBD mutation: PPARg1 K132A/R137A, NR concentration 270 nM). In a few lines:
as §1

Assay [15] deals with PPARg homodimer (NR concentration 180 nM). In a few lines: as §1
Assay [16] deals with PXR:RXRa (NR concentration 270 nM, RXRa partner concentration 90 nM). In short, it runs like this: as §1
The test system of assay [17] is PXR homodimer (NR concentration 270 nM). In a few lines: as §1
In assay [18] the test system is RARa:RXR (NR concentration 270 nM, RXRa partner concentration 90 nM). In a few lines:
as §1

For assay [19], the system named is RARa homodimer (NR concentration 270 nM). In a few lines: as §1
Assay [20] deals with RARb:RXRa (NR concentration 270 nM, RXRa partner concentration 90 nM). In a few lines:
as §1

Consider GCTCGGAGGACAATGTCAGAGCTTTGTCCGTAGA, for which the PBM binding z-score in assay [1] is -0.623; in assay [2], -0.613; in assay [3], -0.612; in [4], -0.519; in [5], -0.999; in assay [6] it was -0.586. In addition, the PBM binding z-score in assay [7] was -0.765; in [8], -0.898; in assay [9] it was -1.25; in assay [10], -1.01; in assay [11], -0.596; in assay [12] it was -0.513. Moreover, the PBM binding z-score in assay [13] was -1.4; in assay [14], -0.198; in assay [15], -1.02; in assay [16], -0.494; in [17], -0.648; in assay [18] it was -0.772. In addition, the PBM binding z-score was -1.31 in [19] and 0.788 in assay [20].
Take CCTCGGAGGACAAAAGGTCAGAGCTGTCCGCTTT: the PBM binding z-score in assay [1] is 3.66; in assay [2], 4.52; in assay [3], 2; in assay [4], 3.34; in assay [5], -0.114; in [6], 3.96. Moreover, the PBM binding z-score worked out at 1.65 in assay [7]; 3.76 in [8]; 1.1 in assay [9]; 3.22 in assay [10]; 1.07 in assay [11]; 1.62 in [12]. In addition, the PBM binding z-score in [13] is -0.684; in [14] it was -1.47; in [15] it was 4.04; in assay [16], 3.72; in [17], 0.0706; in [18] it was 4.59. Further, the PBM binding z-score in [19] stood at 0.836; in assay [20], 4.61.
On to ATATGTAGGTTAGCTGGGTTCATTCAGACTAGGC, for which the PBM binding z-score was found to be 1.75 in assay [1]; 4.53 in assay [2]; 2.19 in assay [3]; 2.2 in assay [4]; 0.361 in [5]; 3.76 in assay [6]. The PBM binding z-score in assay [7] came out at 4.18; in assay [8] it was 3.74; in assay [9], 1.75; in assay [10], 2.89; in assay [11] it was 6.03; in assay [12], 6.16. The PBM binding z-score is 1.92 in assay [13]; 2.15 in [14]; 2.07 in assay [15]; 6.34 in assay [16]; 7.23 in [17]; 2.56 in [18]. Also, the PBM binding z-score in assay [19] turned out to be 1.06; in assay [20], 1.35.
For the sequence GATACAGGGTCAAGGCCAGAGTCCGCGTATTGAT, the PBM binding z-score in assay [1] was 6.15; in assay [2], 4.03; in assay [3], -0.217; in assay [4] it was 3.58; in assay [5], 0.0048; in assay [6] it was 5.35. The PBM binding z-score in [7] is 5.26; in assay [8] it was 5.31; in assay [9], 1.52; in [10], 3.89; in assay [11], 2.59; in assay [12] it was 3.9. The PBM binding z-score in [13] is -0.201; in assay [14], -0.204; in assay [15], 1.62; in assay [16], 3.79; in assay [17] it was 0.344; in [18], 4.03. In addition, the values for the PBM binding z-score in assay [19] and in assay [20] were 0.185 and 4.39, respectively.
In the case of AGAATGAGGTTATACGTAGATCACGGAAGAAAGT, the PBM binding z-score in [1] is 2.18; in assay [2], 2.11; in [3], 0.266; in [4], 1.61; in assay [5], -0.128; in assay [6], 3.03. For the same sequence, the PBM binding z-score was determined as 1.91 in assay [7]; 2.03 in [8]; 0.729 in [9]; 1.42 in assay [10]; 4.13 in [11]; 2.15 in assay [12]. Further, the PBM binding z-score in assay [13] is 1.62; in assay [14] it was 1.21; in assay [15], 0.376; in assay [16], 1.19; in [17], 0.48; in [18], 1.72. The PBM binding z-score was determined as 0.335 in assay [19] and 1.53 in assay [20].
As to TCTTGTAGCTCAAGCAGGTTAAGAAAGCCTGAGT, the PBM binding z-score is -0.423 in assay [1]; -0.287 in assay [2]; -0.662 in assay [3]; 0.0107 in assay [4]; -0.909 in assay [5]; 0.461 in [6]. Besides, the PBM binding z-score was -0.708 in assay [7]; 0.77 in assay [8]; 2.04 in assay [9]; 1.39 in assay [10]; 0.652 in assay [11]; -0.0591 in assay [12]. Besides, the PBM binding z-score in assay [13] is -0.768; in [14], -0.282; in [15], -1.23; in assay [16], -0.102; in assay [17], -0.596; in assay [18] it was -0.128. In addition, the PBM binding z-score in assay [19] is -0.944; in assay [20], -0.012.
ATCGAAAGGTCGAGGTGTGTATAGAGAAAGGGAA: the PBM binding z-score in [1] amounted to 3.92; in [2] it was 3.39; in assay [3] it was 0.47; in assay [4], 2.82; in [5] it was 0.483; in assay [6], 4.43. In addition, the PBM binding z-score came to 2.6 in assay [7]; 3.16 in assay [8]; 1.2 in assay [9]; 2.19 in assay [10]; 0.539 in assay [11]; 1.92 in assay [12]. Besides, the PBM binding z-score in assay [13] turned out to be 1.19; in [14], 0.613; in assay [15], 1.6; in assay [16] it was 2.17; in assay [17] it was 0.958; in [18], 3.25. Moreover, the PBM binding z-score in [19] stood at 1.16; in assay [20] it was 4.03.
